Screens: PubChem, National Center for Advancing Translational Sciences (NCATS)
This is a sample that favours compounds with a hit; in the whole collection about 21% have one here.
DRD3 antagonist – blocks the human D3 dopamine receptor | max response, negative = inhibition, % | 360,000 tested, 2.5% active | AID 652054 | P35462 | D3R cells, DiscoveRx beta-arrestin luminescence, antagonist mode; hits give low values; in the data active = max response below about -50%; inconclusive = no clear call, values can overlap the other calls; also: % is scaled to controls: 0 for no effect and ±100 for the full control effect
Target sequence (P35462 whole entry, looked up): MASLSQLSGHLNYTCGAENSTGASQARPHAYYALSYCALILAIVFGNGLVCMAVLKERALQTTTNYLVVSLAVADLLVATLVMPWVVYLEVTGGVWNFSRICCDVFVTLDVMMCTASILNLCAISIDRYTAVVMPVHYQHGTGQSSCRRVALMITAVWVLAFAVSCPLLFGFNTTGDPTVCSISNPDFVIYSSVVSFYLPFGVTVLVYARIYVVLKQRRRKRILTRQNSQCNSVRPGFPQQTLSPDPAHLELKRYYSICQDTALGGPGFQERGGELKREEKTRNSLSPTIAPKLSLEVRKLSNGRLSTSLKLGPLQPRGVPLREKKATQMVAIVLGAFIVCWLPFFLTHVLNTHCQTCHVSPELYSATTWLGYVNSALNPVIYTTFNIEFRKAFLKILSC
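Cells plated overnight at 1500 cells/well, then exposed to library compounds with dopamine controls for 90 minutes at 37 degrees C. DiscoveRx reagent added for 30–60 minutes at room temperature; luminescence read, quantitative HTS format.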
ClpP mod – qHTS Assay for Activators of ClpP; ATP-dependent Clp protease proteolytic subunit (Bacillus subtilis (strain 168)), P80244; 340,000 tested, 1.9% active; purified B. subtilis ClpP, FRET peptide cleavage, 20 min; Potency, µM (titrated, usually from 57.5 µM), for inactives: at the highest dose activity change, negative = active; AID 651965, 2013; active = well fitted falling curve with a large enough effect; inconclusive = small, poorly fitted or top-dose-only effect; inactive = no such curve, though single readings can be large or run the other way; also: potency is read from the fitted curve at half-maximal effect; the source files actives as falling curves though it sought activators and does not explain the sign; nearly all actives have a fitted effect of over 65% in size
Target sequence (P80244 whole entry, looked up): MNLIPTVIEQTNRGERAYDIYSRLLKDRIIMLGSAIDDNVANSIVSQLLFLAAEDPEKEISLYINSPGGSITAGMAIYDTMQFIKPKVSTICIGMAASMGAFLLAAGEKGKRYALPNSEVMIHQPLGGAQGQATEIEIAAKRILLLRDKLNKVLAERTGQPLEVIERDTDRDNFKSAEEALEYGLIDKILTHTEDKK
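FRET quenching reversal measured ClpP activation: 10 microg/mL B. subtilis ClpP at pH 8 with the FRET-FV decapeptide, read at 430 nm after 320 nm excitation. The 20-min minus 0-min signal was scaled between DMSO/no-enzyme wells and ADEP (5.8 microM final).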
IL1B secr inh – inflammasome signaling inhibition, IL-1 beta readout; activity change, % at 57.5 µM; 360,000 tested, 4.7% active; THP-1 LPS/ATP IL-1B secretion, AlphaLISA, 16 h; hits give low values; in the data active = activity change below about -50%; inconclusive = mostly about -30% to -49%; also: % is scaled to controls: 0 for no effect and ±100 for the full control effect
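Secreted IL-1B measured by AlphaLISA bead assay after 16 h compound exposure of THP-1 cells; compounds (final up to 57.5 uM) added 1 h before LPS (250 ng/mL) and ATP (1.25 mM) stimulation; lower signal means less secretion.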
TDP1 cell noCPT – qHTS for Inhibitors of human tyrosyl-DNA phosphodiesterase 1 (TDP1): qHTS in cells in absence of CPT | DT40 Tdp1-/- hTDP1 cells, no CPT, ATP luminescence, 48 h | 420,000 tested, 15% active | Potency, µM (highest dose often 46.2 µM), without a hit: at the top dose activity change, negative = growth inhibition, actives largely listed as inhibitors; also: potency is read from the fitted curve at half-maximal effect; % is scaled to controls: 0 for no effect and ±100 for the full control effect; nearly all actives have a fitted effect of over 55% in size
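Seeded 400 DT40-hTDP1 cells/well (vehicle DMSO, no 20 nM CPT); pinned compounds; ≥48 hr at 37 °C; CellTiter-Glo luminescence as viability measure.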
DT40 TDP1 CPT – growth inhibition of DT40 Tdp1-/-;hTDP1 cells with camptothecin (screen for TDP1 inhibitors). Potency, µM (highest dose often 46.2 µM), inactives show at the highest dose activity change, negative = growth inhibition, most hits filed as inhibitors. 420,000 tested, 12% active. AID 686979. chicken DT40 Tdp1-/-;hTDP1 cells + 20 nM CPT, ATP luminescence, 48 h; also: potency is read from the fitted curve at half-maximal effect; % is scaled to controls: 0 for no effect and ±100 for the full control effect; nearly all actives have a fitted effect of over 55% in size
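Chicken DT40 Tdp1-/- cells stably complemented with human TDP1 were seeded at 400 cells/well in medium containing 20 nM camptothecin, exposed to pin-transferred compounds, and grown at 37 °C for at least 48 hr. Viability was read as ATP luminescence.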
DRD3 agonist – agonists of human D3 dopamine receptor | max activation, % | D3R DiscoveRx beta-arrestin cells, luminescence, 90 min | P35462 | 410,000 tested, 0.58% active; in the data active = max activation above about 30%; also: 0% is about no effect
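Agonist mode: compounds and dopamine controls were applied to plated cells for 90 min at 37 degrees C after an overnight attachment at 1500 cells/well. Luminescent read-out followed 30 - 60 minutes at room temperature with DiscoveRx detection reagent.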
Numbers without * were called inactive; ? = inconclusive; . = not tested or not shown; ! = a repeat was not active; [ ] = remark or other dose. Unless noted, calls follow the shape of the dose curve; as a rule, active = well fitted inhibition curve with a large enough effect; inconclusive = small, poorly fitted or top-dose-only effect; inactive = flat fitted curve, though single readings scatter.

SMILES | DRD3 antagonist | ClpP mod | IL1B secr inh | TDP1 cell noCPT | DT40 TDP1 CPT | DRD3 agonist
Cc1ccc(CN2C3CCCC2CC(NC(=O)Nc2cccc(F)c2)C3)cc1 (stereo unspecified) | -99* | 2% | -70* | 15µM* | ? | -17
CCOC(=O)CC(SP1(=S)OCC2(CCCCC2)CO1)C(=O)OCC (stereo unspecified) | -15 | 28µM* | -7 | -6% | -2% | -9
O=C1NC(=O)N(c2ccccc2)C(=O)/C1=C\c1ccccc1[N+](=O)[O-] | 19 | -7% | 15 | -24% | 23µM* | -12
COc1ccc(C2C(C#N)=C(N)Oc3n[nH]c(C)c32)cc1Cn1cc([N+](=O)[O-])cn1 (stereo unspecified) | 22 | -1% | -21 | ? | ? | 0
O=C(NCc1ccc2c(c1)CCN2C(=O)c1ccccc1)Nc1cccc(C(F)(F)F)c1 | . | -4% | . | ? | 15µM* | -25
CCOC(=O)c1ccc(N2C(=O)CC(N3CC=C(c4ccc(F)cc4)CC3)C2=O)cc1 (stereo unspecified) | -24 | -6% | -3 | ? | ? | 0
CC(C)(C)c1ccc(C(=O)Nc2ccc(Cl)cc2C(=O)c2ccccc2)cc1 | . | 3% | . | -9% | 7% | 4
CCCCC/C=C\C/C=C\C/C=C\C/C=C\CCCC(=O)O | . | . | . | 24µM*! | 30µM*! | .
O=C1NC(=O)N(CCC2=CCCCC2)C(=O)/C1=C\c1cccs1 | 11 | 1% | -14 | ? | ? | -1
CCCCN1C(=N)C(CC)(CC)C(=O)NC1=O | 33 | -1% | -2 | -9% | 3% | 1
CCN1CCN(Cc2cc(Br)cc(OC)c2O)CC1 | -53* | 1% | 54 | 4% | -3% | -38
CC(C)NC[C@H](O)c1ccc(N)c(C#N)c1 | . | . | . | -20% | 1% | .
CCCCCCOc1ccc(CN2CCN(CC)CC2)cc1 | ? | -2% | ? | 23µM* | ? | -21
COc1ccc(N2C(=O)CS(=O)C(c3ccccc3)C2=O)cc1 (stereo unspecified) | ? | . | 20 | 21µM* | ? | 3
CC1(C)CC2(CCO1)NCCN1C(=O)CSC12 (stereo unspecified) | 7 | -3% | 1 | -13% | 3% | -12
CC(C(=O)OC1CC2CCC(C1)N2C)c1ccc(Br)cc1 (stereo unspecified) | . | . | . | 16µM* | 21µM* | .
CCc1ccc(-n2nc(C)c3c2NC(=O)CSC3c2ccc(OC)cc2OC)cc1 (stereo unspecified) | . | 2% | . | 23µM* | 18µM* | -20
CC(=O)C1=C(O)[C@@H]2[C@@H]3c4c[nH]c5cccc(c45)C[C@@H]3C(C)(C)N2C1=O | . | . | . | 4.2µM* | 6.7µM* | .
COc1ccc(-c2nn3c(=O)cc(CN4CCN(S(=O)(=O)c5ccc(C)cc5)CC4)nc3s2)cc1 | . | 4% | . | 16µM* | 21µM* | 12
COc1ccc(-c2coc3cc(OC(=O)N4CCOCC4)ccc3c2=O)cc1 | -6 | . | 0 | 18µM* | 13µM* | 6
O=C(Nc1ccc(Br)cc1C(=O)c1ccccc1Cl)c1ccc(Br)cc1 | . | 0% | . | -7% | 5% | 2
Oc1cc2c(cc1O)[C@H]1c3ccccc3CN[C@H]1CC2 | . | . | . | 18µM* | 18µM* | .
COC(=O)C1=C(c2ccc(F)cc2OCc2ccccc2)C[C@@H]2CC[C@H]1N2C(=O)NCc1ccccc1Cl | ? | -5% | 0 | ? | ? | 0
Clc1ccc(CNCCc2ccc3c(c2)OCO3)cc1 | -25 | . | -84* | -21% | 26% | -11
COc1ccc2c(c1)C1OCCNC1CC2 (stereo unspecified) | ? | 1% | 5 | -9% | -8% | 9
SMILES | DRD3 antagonist | ClpP mod | IL1B secr inh | TDP1 cell noCPT | DT40 TDP1 CPT | DRD3 agonist
C[C@]12CC[C@H](O)CC1=CC(=O)C1C2CC[C@]2(C)C(=O)[C@H](O)CC12 (stereo partly specified) | 2 | . | -14 | -14% | -15% | -4
COc1ccc(C)cc1NC1=NC(C)(C)CS1 | 12 | 0% | 26 | -16% | 0% | 2
CN1C[C@H](CO)C=C2c3cccc4[nH]cc(c34)C[C@H]21 | -78* | 4% | -11 | ? | 3.7µM* | -14
O=C(O)c1ccccc1SCC(=O)N1c2ccccc2Sc2ccccc21 | 4 | ? | 16 | -3% | -13% | 2
O=C1OC(c2ccc(Cl)cc2)=N/C1=C\N1CC2CC(C1)c1cccc(=O)n1C2 (stereo unspecified) | 4 | 0% | -13 | -6% | ? | -2
CC1C(c2cccs2)=[N+]([O-])C(C)(C(=O)c2ccc(Cl)cc2)N1O (stereo unspecified) | -24 | -2% | ? | -20% | -8% | -7
Clc1ccccc1CN1CCN(c2ccccc2)CC1 | -26 | 2% | 20 | -4% | -20% | -17
COc1cc2c(cc1OC)C(C(=O)N1CCC3(CC1)OCCO3)C(c1ccccc1F)N(C)C2=O (stereo unspecified) | 9 | 5% | 26 | -30% | -12% | -8
O=c1[nH]c2ccccc2n1C1CCN(C(CCc2ccccc2)c2nnnn2-c2ccc3c(c2)OCCO3)CC1 (stereo unspecified) | 98 | 0% | ? | 2.9µM* | 3.7µM* | 36*
Cc1cccc(N2CCN(CCc3ccccc3)CC2)c1C | -68* | -1% | -15 | ? | ? | 20
